The record followed here is the supplement of paper PMC12669032.

Unmarked numbers belong to inactive results.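 Rule for the calls: active = AUC reduced over 20% with Padj below 0.05 in at least 2 of 3 replicates; inactive = otherwise.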

In the test the test system is Escherichia coli ED1a. Kind of test: growth AUC relative to DMSO control (median of replicates) (fraction); higher = more growth (less inhibition), active = hit call of the paper. Particulars: 20 µM; 24 h. The essentials:
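OD600 was recorded every hour for 24 h in anaerobic monocultures of gut bacteria kept at 37 °C in mGAM, seeded at OD600 0.05 and given 20 µM compound in 1% DMSO. The area under each growth curve was scaled to the plate median of solvent-only wells, or to row and column medians for the industrial chemical plate. Before this step, the minimum OD was set to 0. Reported values are medians of three biological replicates run on separate days.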
As for `CC1(C)CCC(Cc2ccc(Cl)cc2)C1(O)Cn1cncn1` (centres undefined), the “growth AUC” value was 0.971. In the case of `CC(C)(C)C(O)C(Cc1ccc(Cl)cc1Cl)n1cncn1` (mixture of isomers) it was 0.981; in that of `CC1(C)C(C=C(Cl)Cl)C1C(=O)OCc1cccc(Oc2ccccc2)c1` (mixture of isomers), 1.02; in that of `O=[N+]([O-])C(Br)(CO)CO`, 1. In the case of `COc1cc(OC)nc(NC(=O)NS(=O)(=O)c2ncccc2C(=O)N(C)C)n1` it was 1.05; in that of `COC(=O)c1ccccc1S(=O)(=O)NC(=O)Nc1nc(C)cc(C)n1`, 0.993; in that of `CCS(=O)(=O)c1nc2ccccn2c1S(=O)(=O)NC(=O)Nc1nc(OC)cc(OC)n1`, 0.99. In the case of `COc1cc(OC)nc(NC(=O)NS(=O)(=O)c2cc(NC=O)ccc2C(=O)N(C)C)n1` it was 0.996; in that of `O=C(Nc1ccccc1)Nc1cnns1`, 0.91; in that of `CCSCCSP(=S)(OC)OC`, 1.01. Consider `Clc1cc(Cl)c(Cl)cc1Cl`, for which the “growth AUC” value was 1.02. The same measure for `COP(=S)(OC)Oc1cc(Cl)c(Br)cc1Cl`: 0.987; for `CC(C)C1(C)N=C(c2ncccc2C(=O)O)NC1=O` (centres undefined): 0.993; for `O=c1oc2ccccc2c(O)c1C1CCCc2ccccc21` (centres undefined): 1.04.
